# Assay outcomes as filed in PubChem BioAssay.
# Most compounds without a hit are left out; they make up all but 2.3% or so of the library.
# GLD-1 RNA inh: GLD-1-TGE RNA interaction inhibition (C. elegans) | Q17339 | purified GLD-1 + fluorescein TGE RNA, fluorescence polarization | inhibition, % at 5.96 µM | 320,000 tested, 0.44% active;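 active = percent inhibition above a per-plate cutoff, the plate mean of test compounds plus 3 SD, cut at about 30% in these data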;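 note: 0% = DMSO wells with GLD-1 and probe and 100% = wells lacking GLD-1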
# Target sequence (Q17339 whole entry, looked up): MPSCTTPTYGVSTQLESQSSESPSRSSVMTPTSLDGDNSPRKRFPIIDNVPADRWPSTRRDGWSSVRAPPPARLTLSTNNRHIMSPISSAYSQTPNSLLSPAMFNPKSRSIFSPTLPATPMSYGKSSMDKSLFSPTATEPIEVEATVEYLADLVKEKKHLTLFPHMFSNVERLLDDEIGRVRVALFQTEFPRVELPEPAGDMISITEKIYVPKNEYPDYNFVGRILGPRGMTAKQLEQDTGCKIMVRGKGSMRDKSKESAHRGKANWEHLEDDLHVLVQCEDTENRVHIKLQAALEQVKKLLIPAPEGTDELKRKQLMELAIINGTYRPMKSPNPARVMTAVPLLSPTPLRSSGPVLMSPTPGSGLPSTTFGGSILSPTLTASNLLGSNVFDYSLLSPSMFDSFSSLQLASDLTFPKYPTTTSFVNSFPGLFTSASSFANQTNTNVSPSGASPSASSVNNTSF
# BCLXL inh: blocks human Bcl-xL binding to Bim BH3 peptide; GST-Bcl-xL / FITC-Bim BH3 peptide fluorescence polarization; inhibition, % at 10.9 µM; 320,000 tested, 0.7% active; AID 2129;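 active = inhibition above the mean of all tested compounds plus 3 SD, cutoff set per campaign, cut at about 30% in these data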;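 note: 0% = DMSO wells and 100% = unlabeled Bim-BH3 peptide competitor; inhibitors lower millipolarization by displacing the labeled peptide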
# Mcl1 Noxa PPI: Mcl-1/Noxa interaction inhibition; Q07820; 220,000 tested, 1.5% active; inhibition, % at 21.7 µM; AID 1022; TR-FRET Mcl-1/Noxa peptide binding, 2 h;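 active = compounds that cut the protein-peptide binding signal by more than 50% relative to plate controls in a single-dose test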;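 note: His-tagged Mcl-1 with rhodamine Noxa BH3 peptide and terbium anti-His antibody; 0% = Mcl-1 plus Noxa peptide wells and 100% = peptide-only wells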
# MCL1 BIM primary: disrupts human MCL1 binding to BIM-BH3 peptide; inhibition, % at 10.9 µM; GST-MCL1 / FITC-Bim-BH3 fluorescence polarization; Q07820; AID 2057; 320,000 tested, 0.68% active;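 active = inhibition above the mean inhibition of all tested compounds plus 3 SD, set per campaign, cut at about 40% in these data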;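 note: 0% = DMSO wells and 100% = unlabeled Bim-BH3 peptide control; higher means more loss of mP so more displacement of Bim peptide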
# Bim-Mcl-1: human Bim-Mcl-1 interaction inhibition; Q07820; Bead-based flow cytometry, Bim peptide-Mcl-1 binding; inhibition, % at 10 µM; 190,000 tested, 0.1% active; AID 1009; in the data active = inhibition above about 40%;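 note: 0% = no compound tracer wells and 100% = peptide blocker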
# Mcl1 Bid PPI: disrupts binding of human Mcl-1 to Bid peptide; Q07820; TR-FRET Mcl-1/Bid-Dy647 peptide binding, 1536-well; inhibition, % at 21.7 µM; 220,000 tested, 0.97% active;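 active = compounds that cut the binding signal by more than half at the single screening dose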;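 note: His-tagged Mcl-1 with europium anti-His antibody binding Bid BH3 peptide; 0% = Mcl-1 plus peptide wells and 100% = peptide-only wells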
# BCLXL inh confirm: Bcl-xL (human) inhibition, MCL1 counter-screen confirmation; shares compounds with MCL1 BIM primary; GST-Bcl-xL / FITC-Bim BH3 peptide FP binding; inhibition, % at 10.9 µM; 1,700 tested, 54% active; AID 2166;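 active = inhibition above a cutoff equal to the mean inhibition of all tested compounds plus 3 SD, cut at about 30% in these data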;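 note: 0% = DMSO wells and 100% = unlabeled Bim BH3 control peptide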
# MCL1 inh confirm: MCL1-BIM-BH3 interaction inhibition, confirmation | shares compounds with MCL1 BIM primary | GST-MCL1 / FITC-Bim-BH3 fluorescence polarization | inhibition, % at 10.9 µM | 1,700 tested, 61% active | AID 2168;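 active = inhibition above the average of all tested compounds plus 3 SD, cut at about 40% in these data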;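 note: 0% = DMSO wells and 100% = unlabeled Bim-BH3 control peptide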
# An asterisk follows results filed as active; x = no result given; + = active, no number.
SMILES,GLD-1 RNA inh,BCLXL inh,Mcl1 Noxa PPI,MCL1 BIM primary,Bim-Mcl-1,Mcl1 Bid PPI,BCLXL inh confirm,MCL1 inh confirm
CCCCc1nnc(NC(=O)Cc2ccc(S(=O)(=O)N3CCOCC3)s2)s1,16,6,x,2,x,x,x,x
COc1ccc(-c2cc3ncnc(Cl)c3s2)cc1,-14,8,x,4,x,x,x,x
CCc1noc(C)c1C(=O)Nc1ccccc1N1CCOCC1,2,-17,x,-16,x,x,x,x
c1cc(CNc2ccc3c(c2)OCO3)ccn1,27,86*,24,85*,-4,-51,64*,81*
CC(C)CNC(=O)NC(=O)COc1ncnc2sccc12,7,14,-55,54*,1,-15,9,14
COc1ccccc1NC(=O)Cc1nnc(SCC(=O)NC2=NCCS2)n1C,1,4,x,2,x,x,x,x
COc1ccc(NC(=O)CC(C)NCCCN2CCCC2=O)cc1 (stereo unspecified),-3,-1,x,-5,x,x,x,x
Cc1ccc(CNc2ccc3c(c2)OCO3)cc1,-7,139*,25,159*,6,-42,106*,135*
CCCn1c(C)nnc1SCC(=O)NC1CCCCC1,9,0,x,-8,x,x,x,x
CCCCOc1[nH]c2nc(-c3ccco3)n(Cc3ccco3)c(=N)c2c1C#N,107*,140*,6,163*,-2,-12,90*,123*
CCCCn1c(=O)[nH]c2nc3cc(N)ccc3nc2c1=O,+,+,-141,+,-1,-64,+,+
O=C(c1cc(F)c(F)cc1Cl)N1CCN(CCc2ccccc2)CC1,-4,5,x,0,x,x,x,x
Cc1cc(C(=O)COc2cccc3cccnc23)c(C)n1C,151*,147*,-4,177*,-4,-57,14,8
O=C(NCC1CCCO1)c1cccc2c1C(=O)c1ccc(N3CCC(Cc4ccccc4)CC3)cc1S2(=O)=O (stereo unspecified),6,x,x,x,x,x,x,x
Cc1ccc2nc3c(cc(C(=O)NCc4ccco4)c(=N)n3Cc3ccco3)c(=O)n2c1,0,30,22,58*,-1,-31,13,7
N#C/C(=C\c1ccccn1)c1nc2ccccc2s1,-54,-28,19,-56,0,-23,x,x
Cn1ncc([N+](=O)[O-])c1C(=O)Nc1ccc(-c2nc3ccccc3[nH]2)cc1,5,5,10,1,3,-21,x,x
COCCNC(=O)NC(=O)CN1CCCc2ccccc21,-5,51*,12,74*,-1,-21,7,12
COc1ccc(OC(C)C(=O)Nc2cccc(OC)c2)cc1 (stereo unspecified),12,-2,-3,-1,-2,4,x,x
Cc1ccc2cc(CN(c3ccccc3C)S(=O)(=O)c3ccccc3)c(=O)[nH]c2c1,18,-1,x,1,x,x,x,x
COC(=O)/C=C/c1cnc[nH]1,5,2,x,2,x,x,x,x
Oc1nc(Nc2cccc(Cl)c2)sc1/C=C1\C=Nc2ccccc21,-27,5,36,4,-2,-20,x,x
O=c1[nH]c(C(Cl)Cl)nc2sc3c(c12)CCN(Cc1ccccc1)C3,23,78*,94*,102*,3,4,56*,78*
NC(=O)c1sc2nc(-c3ccccc3)ccc2c1N,-6,-4,x,7,x,x,x,x
Cc1ccccc1C(=O)Nc1cccc(-c2ccc3nncn3n2)c1,-4,1,4,-3,3,-5,x,x
SMILES,GLD-1 RNA inh,BCLXL inh,Mcl1 Noxa PPI,MCL1 BIM primary,Bim-Mcl-1,Mcl1 Bid PPI,BCLXL inh confirm,MCL1 inh confirm
N#CC12COC3(CCCCC3C1(C#N)C#N)OC2=N (stereo unspecified),74*,63*,10,72*,x,-137,21,12
CNC(=O)c1c(N)sc2c1CCCCC2,36*,56*,21,72*,-4,4,44*,52*
CCCN(CCC)C(=O)c1ccc2c(c1)N(CC)C(=O)c1ccccc1S2(=O)=O,72*,117*,x,127*,x,x,8,5
CN(C)c1ncc(C2=C(Cl)C(=O)C(N3CCCC3)=C(Cl)C2=O)s1,16,57*,112*,91*,85*,61*,63*,85*
O=c1cc(CSc2nnc3ccccn23)c2c(ccc3ccccc32)o1,66*,76*,22,88*,-3,-3,-8,16
Cc1ccc(/C=C/C(=O)Nc2cccc3cccnc23)o1,68*,78*,21,84*,1,-7,32*,40*
Cc1ccnc(NC(c2cccnc2)c2ccc3cccnc3c2O)c1 (stereo unspecified),-2,3,41,1,0,-14,x,x
O=C(CSc1nc2ncccc2[nH]1)Nc1ccccc1-c1ccccc1,-5,-1,x,-3,x,x,x,x
O=S(=O)(Nc1cccnc1)c1cccc(Cl)c1,2,5,-6,8,-7,-28,x,x
Cc1ccc(Sc2cc(C(=O)NCCCN(C)C)c3ccccc3n2)cc1,69*,78*,x,86*,x,x,6,2
COc1ccc(N2CCN(S(=O)(=O)CC34CCC(CC3=O)C4(C)C)CC2)cc1 (stereo unspecified),5,8,x,10,x,x,x,x
FC(F)(F)c1ccc(/C=N/N2CCN(Cc3cccc4ccccc34)CC2)cc1,1,-2,-5,1,0,-71,x,x
O=C1/C(=C\c2cc(Br)cc(Br)c2O)SC(=S)N1Cc1ccccc1,-12,21,x,51*,x,x,24,49*
COC1CCCN(Cc2c(C(=O)N3CCN(C4CCCCC4)CC3)nc3ccccn23)C1 (stereo unspecified),35*,61*,x,70*,x,x,40*,42*
CC1CN(C(=O)c2ccccc2NS(=O)(=O)c2ccc(Cl)cc2)CC(C)O1 (stereo unspecified),-1,x,x,x,x,x,x,x
OCCNc1nc(Nc2ccccc2)nc2ccccc12,1,8,44,3,2,7,x,x
CC(C)Cn1c(=O)c(C(=O)Nc2ccccc2S(N)(=O)=O)c(O)c2ccccc21,3,-3,0,1,2,-16,x,x
COc1ccc(-c2ccc3c(c2)S(=O)(=O)c2cccc(C(=O)N4CCN(C5CCCCC5)CC4)c2C3=O)cc1OC,-17,x,x,x,x,x,x,x
O=C(O)c1cc(O)c2c(c1)C(=O)c1cc(O)cc(O)c1C2=O,6,23,62*,41*,1,7,21,34
CN=c1scc(C)n1/N=C/c1ccc(O)c(O)c1O,18,22,91*,58*,8,-84,79*,121*
CC(Oc1ccc(F)cc1)C(=O)Nc1cccc(-c2nn[nH]n2)c1 (stereo unspecified),3,13,x,41*,x,x,-4,-23
Cc1cc(C)c[n+](-c2[nH]c(=O)sc2/C=N/NC([S-])=Nc2ccccc2)c1,117*,129*,13,167*,-7,-55,61*,60*
